Shown are actives, neighbours in structure and some others; about 15% of the full set was active somewhere.
VP16 counter – Gal4-VP16 reporter inhibition counter-screen; Drosophila S2 Gal4-VP16 UAS-luciferase, luminescence, 20 h; Potency, µM (highest dose often 53.6 µM), inactives show top-dose activity, negative = inhibition, most hits filed as inhibitors; actives 3.5% (n = 310,000); AID 2546;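 note: Gal4-VP16 expression switched on by copper sulfate through the metallothionein promoter; nearly all actives have a fitted effect of over 50% in size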
TDP1 cell CPT – growth inhibition of DT40 Tdp1-/-;hTDP1 cells with camptothecin (screen for TDP1 inhibitors); AID 686979; actives 12% (n = 420,000); Potency, µM (doses to about 46.2 µM), for the others: at the top dose activity change, negative = growth inhibition, hits mostly inhibitors; chicken DT40 Tdp1-/-;hTDP1 cells + 20 nM CPT, ATP luminescence, 48 h; note: nearly all actives have a fitted effect of over 55% in size
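Chicken DT40 Tdp1-/- cells complemented with human TDP1, 400 cells/well, exposed to compounds plus 20 nM camptothecin for at least 48 h at 37 C; viability read as ATP content by CellTiter-Glo luminescence.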
ELG1 DNA repair – inhibitors of ELG1-dependent DNA repair in HEK293T cells; HEK293T ELG1-luciferase reporter, luminescence, 16 h; DNA damage induced by 5-fluorouridine; Potency, µM (top dose mostly 46.1 µM), without a hit: at the top dose activity change, negative = inhibition, most hits filed as inhibitors; actives 2.3% (n = 330,000); AID 504467; note: nearly all actives have a fitted effect of over 55% in size
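In this reporter screen, reduction of luminescence relative to DMSO vehicle indicated activity. Compounds and 5-fluorouridine were added together to 2,000 cells per well, incubated for 16 hr at 37 °C, then developed with ONE-Glo.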
TDP1 cell noCPT – qHTS for Inhibitors of human tyrosyl-DNA phosphodiesterase 1 (TDP1): qHTS in cells in absence of CPT. DT40 Tdp1-/- hTDP1 cells, no CPT, ATP luminescence, 48 h. Potency, µM (highest dose often 46.2 µM), for inactives: top-dose activity change, negative = growth inhibition, most hits filed as inhibitors. actives 15% (n = 420,000). AID 686978, 2013; note: nearly all actives have a fitted effect of over 55% in size
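Camptothecin absent (DMSO only). Human TDP1-complemented DT40 knockout cells, 400 cells/well, 37 °C for minimum 48 hr; ATP measured via CellTiter-Glo, 30 min dark incubation, luminescence.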
RORgamma inh – blocks mouse ROR gamma transcriptional activity; AID 2551; P51450; Drosophila S2 Gal4-RORgamma UAS-luciferase reporter, 20 h; Potency, µM (series often up to 53.6 µM), inactives show at the highest dose activity change, negative = inhibition, usual class: inhibitors; actives 5.4% (n = 310,000); note: nearly all actives have a fitted effect of over 60% in size
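Luciferase reporter read in Schneider cells carrying Gal4-RORγ (mouse) and UAS-Photinus luciferase; cells given compound 1 h before 700 uM copper sulfate induction, then incubated 20 h at ambient temperature.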
ALOX12 inh – ALOX12 (human) lipoxygenase inhibition | P18054 | purified 12hLO, xylenol orange hydroperoxide absorbance | Potency, µM (series often up to 108 µM), for the others: at the top dose activity change, negative = inhibition, usual class: inhibitors | actives 1.1% (n = 580,000)
Target sequence (P18054 whole entry, looked up): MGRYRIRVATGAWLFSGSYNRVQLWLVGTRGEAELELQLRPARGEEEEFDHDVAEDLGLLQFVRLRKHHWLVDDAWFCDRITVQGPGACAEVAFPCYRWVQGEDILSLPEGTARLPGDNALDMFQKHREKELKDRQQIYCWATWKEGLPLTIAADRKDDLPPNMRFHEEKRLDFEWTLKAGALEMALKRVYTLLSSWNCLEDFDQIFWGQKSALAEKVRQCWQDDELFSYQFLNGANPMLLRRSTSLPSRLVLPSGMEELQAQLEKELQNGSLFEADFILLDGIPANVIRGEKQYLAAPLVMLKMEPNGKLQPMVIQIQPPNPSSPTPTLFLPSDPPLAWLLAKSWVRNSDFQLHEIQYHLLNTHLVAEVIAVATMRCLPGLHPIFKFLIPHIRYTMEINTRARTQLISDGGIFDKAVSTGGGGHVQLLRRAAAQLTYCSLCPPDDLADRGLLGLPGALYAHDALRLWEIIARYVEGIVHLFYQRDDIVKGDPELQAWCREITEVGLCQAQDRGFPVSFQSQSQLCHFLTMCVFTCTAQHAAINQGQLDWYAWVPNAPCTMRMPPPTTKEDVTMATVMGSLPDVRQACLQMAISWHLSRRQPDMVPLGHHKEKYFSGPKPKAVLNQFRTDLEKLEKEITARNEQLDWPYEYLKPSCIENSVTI
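Purified human 12hLO (150 nM final) in 25 mM Hepes, 0.01% Triton X-100, pH 7.0 was preincubated 15 min at room temperature with compound. Then 40 uM arachidonic acid was added, 30 min. Hydroperoxide was read by Fe-XO absorbance ratio 573/405 nm.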
Active calls of the source: *; ? = inconclusive; / = no result shown; [ ] = remark or other dose. Calls come from the whole dose curve; as a rule, active = well fitted curve in the direction sought with a large enough effect; inconclusive = small, poorly fitted or top-dose-only effect, or another doubt; inactive = no such curve, though single readings can be large; an effect the other way counts as inactive or inconclusive. % is set by controls: 0 for no effect and ±100 for the full control effect; potency is the fitted concentration of half-maximal effect.

SMILES | VP16 counter | TDP1 cell CPT | ELG1 DNA repair | TDP1 cell noCPT | RORgamma inh | ALOX12 inh
CC(C)N(Cc1ccccc1)C(=O)COC(=O)c1cc(S(=O)(=O)N(C)C)ccc1N1CCCC1 | / | 23µM* | ? | 15µM* | / | -2%
O=S(=O)(Nc1nc2ccccc2s1)c1cnc(Cl)c(Br)c1 | 1% | 23µM* | ? | ? | -1% | -15%
CCOc1ccc(NC(=O)c2cc(S(=O)(=O)N3CCOCC3)ccc2F)cc1 | / | -5% | / | ? | / | ?
Nc1nonc1-c1nc2ccccc2n1CC(=O)Nc1ccc(F)cc1F | / | / | / | / | / | -8%
O=C(O)COc1ccccc1/C=N/NC(=O)c1cc(-c2ccc(Cl)cc2)nc2ccccc12 | -3% | -14% | 9% | 6.5µM* | -10% | ?
COc1ccc(S(=O)(=O)N2CCCCC2c2cc(C(=O)Nc3ccc(OC)cc3C)no2)cc1 (configuration not stated) | / | 16µM* | / | 18µM* | / | 12%
CC(=O)c1ccc(NC(=O)Cc2c(C)c3ccc(O)cc3oc2=O)cc1 | / | / | / | / | / | -8%
COc1cc(/C=N/Nc2cccc(C)c2)ccc1OC(=O)c1cccs1 | -7% | -21% | ? | -33% | 12% | ?
C=CCNC1=C2C[C@@H](C)C[C@H](OC)[C@H](O)[C@@H](C)/C=C(\C)[C@H](OC(N)=O)[C@@H](OC)/C=C\C=C(/C)C(=O)NC(=CC1=O)C2=O | -12% | 1.1µM* | / | 0.38µM* | 30%[10 µM] | /
Cc1cc(C)nc(-n2nc(C)cc2Nc2ccccc2)n1 | 0.22µM* | 2.6µM* | ? | 5.2µM* | 0.11µM* | -9%
O=C(NCCC1=CCCCC1)c1ccc2c(c1)N(Cc1ccccc1)C(=O)CS2 | -2% | ? | ? | 21µM* | 13% | 23%
CC(=O)c1cccc(S(=O)(=O)NCC(c2ccco2)N2CCCCC2)c1 (configuration not stated) | -4% | ? | 0.58µM* | 16µM* | ? | ?
CCCN=C1N/C(=C\c2ccco2)C(=O)N1c1ccccc1 | 18% | ? | -12% | -16% | -3% | ?
CCCc1ccc(S(=O)(=O)N2CCC(c3nnc(-c4cccc(C)c4)o3)CC2)cc1 | / | 5.2µM* | / | 4.6µM* | / | 1%
COC(=O)c1ccc(C(=O)OC)c(NC(=O)CN2CCN(c3ccccc3)CC2)c1 | 5% | ? | ? | -26% | 4% | -8%
COc1ccccc1CC(=O)N1CCOCC1 | -7% | 0% | -30% | 1% | -6% | 7%
Cc1ccc(/C=C/C(=O)c2cccs2)cc1 | / | / | / | / | / | -4%
Cc1nc(COc2ccc(C(=O)Nc3ccccc3N3CCOCC3)cc2)cs1 | -14% | ? | -13% | 15µM* | 7% | 0%
CC(=O)N1C[C@@H]2CCCN3CCC[C@@H]([C@H]23)[C@H]1CCCC(=O)NCc1ccc(C)o1 | / | / | / | / | / | 51%
Cc1ccc2c(C)nc(Nc3nccc(C)n3)nc2c1 | / | / | / | / | / | 7%
N/C(=N\OC(=O)c1ccccc1)c1cccnc1 | 12% | -11% | ? | 8% | 0% | -2%
COc1ccc(CCC(=O)N2CCCC(c3nc(C)ncc3-c3cccc(C)c3)C2)cc1OC (configuration not stated) | / | / | / | / | / | 28%
CN1CC(=O)N(C2CCCNC2)Cc2c1ncnc2N1CCN(CC2CCCCC2)CC1 (configuration not stated) | / | / | / | / | / | -12%[6.33 µM]
CC(=O)Nc1cc(-c2cccc(C(=O)NCCN(C)C)c2)cn2c(-c3ccc(C(C)=O)cc3)cnc12 | / | ? | / | 21µM* | / | -11%
Cc1ccc(N(C(=O)Cn2nnc(-c3ccccc3F)n2)C(C(=O)NC2CCCC2)c2ccncc2)cc1 (configuration not stated) | 3% | ? | 5% | ? | -5% | 11%
Cc1ccc(C(=O)O)cc1-c1ccc(C=C2C(=O)c3ccccc3C2=O)o1 | -9% | 9% | -5% | -2% | 1% | ?
COc1cc(Nc2c3c(nc4ccccc24)CCC3)cc(OC)c1OC | 2% | 1.8µM* | -1% | 2.1µM* | -1% | 22%
O=S(=O)(c1c(Cl)cccc1Cl)N1CCNCC1 | / | / | / | / | / | 1%

Bioassay records deposited in PubChem BioAssay by National Center for Advancing Translational Sciences (NCATS).
